PubChem BioAssay (NCI)
Where “and” joins values, the source holds several entries; their conditions need not be identical. Identical values can stand only once. This is part of a sample that, as a whole, favours compounds with a hit. Of some 83,000 tested, about 20% had one in any assay.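 48-hour exposure, single concentration, 96-well plates; percent growth endpoint where 0 means no net growth. Active: below 10.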

Experiments:
Assay in all cases: NCI-60 one-dose screen, 48 h (100 = growth as untreated, 0 = no growth, -100 = all killed)
Conditions in all cases: 10 µM unless noted
HCT-15 colon = test system: HCT-15 colon
HT29 colon = test system: HT29 colon
SNB-75 CNS = test system: SNB-75 CNS
SNB-19 CNS = test system: SNB-19 CNS
PC-3 prostate = test system: PC-3 prostate
SK-MEL-5 melanoma = test system: SK-MEL-5 melanoma
UACC-62 melanoma = test system: UACC-62 melanoma
LOX IMVI melanoma = test system: LOX IMVI melanoma
SK-MEL-28 melanoma = test system: SK-MEL-28 melanoma
SK-MEL-2 melanoma = test system: SK-MEL-2 melanoma
EKVX NSCLC = test system: EKVX NSCLC
SN12C renal = test system: SN12C renal
UO-31 renal = test system: UO-31 renal
TK-10 renal = test system: TK-10 renal
ACHN renal = test system: ACHN renal
CAKI-1 renal = test system: CAKI-1 renal
A498 renal = test system: A498 renal
CCRF-CEM leukemia = test system: CCRF-CEM leukemia
MOLT-4 leukemia = test system: MOLT-4 leukemia
U251 CNS = test system: U251 CNS

Measured: growth

O=C(O)c1cc(=O)[nH]c(=O)[nH]1
inactive: HCT-15 colon 102% and 97.9% | HT29 colon 93.3% and 110% | SNB-75 CNS 102% and 86.4% | SNB-19 CNS 111% and 104% | PC-3 prostate 91.4% and 80.3% | SK-MEL-5 melanoma 82.6% | UACC-62 melanoma 103% and 92.5% | LOX IMVI melanoma 98.8% and 92.3% | SK-MEL-28 melanoma 114% and 93.6% | SK-MEL-2 melanoma 111% and 65.2% | EKVX NSCLC 93.6% and 115% | SN12C renal 98.7% and 98.5% | UO-31 renal 78.8% and 42.2% | TK-10 renal 106% and 135% | ACHN renal 94.7% and 95.2% | CAKI-1 renal 94.9% and 119% | A498 renal 94.3% and 71.1% | CCRF-CEM leukemia 105% and 74.4% | MOLT-4 leukemia 98.5% and 91.5%

Nc1[nH][nH]c(=O)c1N=Nc1ccccc1
inactive: HCT-15 colon 96.3% and 106% | HT29 colon 107% and 88.8% | SNB-75 CNS 79.3% and 111% | SNB-19 CNS 99.5% and 112% | PC-3 prostate 99% and 101% | SK-MEL-5 melanoma 104% and 99.5% | UACC-62 melanoma 96.3% and 109% | LOX IMVI melanoma 105% and 100% | SK-MEL-28 melanoma 111% and 118% | SK-MEL-2 melanoma 122% and 100% | EKVX NSCLC 85.3% and 91.3% | SN12C renal 97.6% and 106% | UO-31 renal 82.7% and 85.1% | TK-10 renal 112% and 109% | ACHN renal 91.2% and 104% | CAKI-1 renal 104% | A498 renal 86.8% and 86.2% | CCRF-CEM leukemia 108% | MOLT-4 leukemia 121% and 100%

CC(=O)Nc1ccc2oc(=O)ccc2c1
inactive: HCT-15 colon 107% | HT29 colon 106% | SNB-75 CNS 89% | SNB-19 CNS 102% | U251 CNS 108% | PC-3 prostate 100% | SK-MEL-5 melanoma 97.8% | UACC-62 melanoma 93.9% | LOX IMVI melanoma 99.7% | SK-MEL-2 melanoma 101% | EKVX NSCLC 94.6% | SN12C renal 95.6% | UO-31 renal 91.3% | TK-10 renal 111% | ACHN renal 113% | CAKI-1 renal 88.1% | A498 renal 89.9% | CCRF-CEM leukemia 109% | MOLT-4 leukemia 98.6%

O=C(O)/C=C/C=C/c1ccccc1
inactive: HCT-15 colon 102% and 108% | HT29 colon 100% and 103% | SNB-75 CNS 103% and 98.4% | SNB-19 CNS 97.1% and 100% | PC-3 prostate 97.4% and 101% | SK-MEL-5 melanoma 102% and 94.7% | UACC-62 melanoma 96.1% and 102% | LOX IMVI melanoma 99.3% and 97.9% | SK-MEL-28 melanoma 103% and 109% | SK-MEL-2 melanoma 104% and 115% | SN12C renal 96% and 106% | UO-31 renal 93.1% and 88.4% | TK-10 renal 97.3% and 106% | ACHN renal 103% and 109% | CAKI-1 renal 98.9% and 101% | A498 renal 73.4% | CCRF-CEM leukemia 102% and 95.1% | MOLT-4 leukemia 106% and 109%

CCCCCCC(C)CC1=C(O)c2ccccc2C(=O)C1=O (configuration not stated)
inactive: HCT-15 colon 28.4% | HT29 colon 66.6% | SNB-75 CNS 61.6% | SNB-19 CNS 46% | U251 CNS 46.3% | PC-3 prostate 33.9% | SK-MEL-5 melanoma 11.9% | UACC-62 melanoma 29.9% | LOX IMVI melanoma 10.2% | SK-MEL-2 melanoma 68.9% | EKVX NSCLC 62% | SN12C renal 46.6% | UO-31 renal 42.7% | TK-10 renal 60.5% | ACHN renal 37.5% | CAKI-1 renal 39.7% | A498 renal 54.3% | CCRF-CEM leukemia 33.3% | MOLT-4 leukemia 26.6%

Nc1ccc(O)c(C(=O)O)c1
inactive: HCT-15 colon 97.3% and 107% and 99.2% | HT29 colon 111% and 113% and 115% | SNB-75 CNS 74.4% and 97.2% and 94.7% | SNB-19 CNS 91.9% and 104% and 117% | PC-3 prostate 89.6% and 105% | SK-MEL-5 melanoma 93.4% and 94.1% and 108% | UACC-62 melanoma 91.3% and 102% and 84.2% | LOX IMVI melanoma 84% and 99.5% | SK-MEL-2 melanoma 110% and 124% and 122% | EKVX NSCLC 101% and 99.5% and 106% | SN12C renal 82% and 103% and 98.7% | UO-31 renal 101% and 92% and 67.8% | TK-10 renal 133% and 110% and 98.8% | ACHN renal 99.3% and 108% and 82.8% | CAKI-1 renal 107% and 102% and 99.8% | A498 renal 108% and 88% | CCRF-CEM leukemia 106% | MOLT-4 leukemia 97.8% and 104% and 105%
